The text below walks through data of PubChem BioAssay (NCATS).

Inconclusive results are not listed. Values without a mark were called inactive. The source made the active and inactive calls. Calls follow the shape of the dose curve; as a rule, active = well fitted curve in the direction sought with a large enough effect; inconclusive = small, poorly fitted or top-dose-only effect, or another doubt; inactive = no such curve, though single readings can be large; an effect the other way counts as inactive or inconclusive.

One assay has as its system WaGa. In words: qHTS assay to identify novel small-molecules to repurpose for Merkel cell carcinoma treatment (AID 1296009). Also: nearly all actives have a fitted effect of over 60% in size. The following applies: MCC and control cell lines, CellTiter-Glo viability, 72 h; series mostly up to 46 µM. In outline: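 After compound transfer in DMSO, plates were kept 72 hr at 37 degree celsius. Luminescent ATP signal from CellTiter-Glo served as viability measure, normalized against DMSO and no-cell controls.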
In general terms: In qHTS, concentration-response curves come from the screen itself.

Another assay relates to C33A. In words: Primary qHTS to identify gynecologic anti-cancer compounds using libraries of approved drugs and bioactive compounds (AID 1345084). Also: nearly all actives have a fitted effect of over 55% in size. To be noted: Gynecologic cancer cell panel viability, ATPlite luminescence, 48 h; series mostly up to 57.5 µM. In outline: (§1)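 In this quantitative HTS, cell killing is estimated from loss of ATP-dependent luciferase light. Cells see five compound concentrations over a 48 h exposure.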

In another assay the test system is CAOV3. The assay is described as above. The following applies: Gynecologic cancer cell panel viability, ATPlite luminescence, 48 h; series mostly up to 57.5 µM. The procedure, abridged:
as §1
(In ATP-based viability assays light output follows the ATP content of the culture.)

The subject of another assay is CASKI. The description is as above. The following applies: Gynecologic cancer cell panel viability, ATPlite luminescence, 48 h; series mostly up to 57.5 µM. The procedure, abridged: as §1
A further assay relates to Es-2. The description is as above. To be noted: Gynecologic cancer cell panel viability, ATPlite luminescence, 48 h; series mostly up to 57.5 µM. In outline: as §1
Another assay relates to HeLa. Described as above. The following applies: Gynecologic cancer cell panel viability, ATPlite luminescence, 48 h; series mostly up to 57.5 µM. The procedure, abridged: as §1
For the next assay, the system named is Hek293T. Described as above. The following applies: Gynecologic cancer cell panel viability, ATPlite luminescence, 48 h, control line for the selectivity index; series mostly up to 57.5 µM. In outline:
as §1

The next assay concerns JEG-3. Described as above. To be noted: Gynecologic cancer cell panel viability, ATPlite luminescence, 48 h; series mostly up to 57.5 µM. The procedure, abridged:
as §1

The subject of a further assay is OV90. Described as above. To be noted: Gynecologic cancer cell panel viability, ATPlite luminescence, 48 h; series mostly up to 57.5 µM. The procedure, abridged: as §1
A further assay deals with PA-1. The assay is described as above. To be noted: Gynecologic cancer cell panel viability, ATPlite luminescence, 48 h; series mostly up to 57.5 µM. The procedure, abridged: as §1
A further assay relates to SKOV3. The assay is described as above. To be noted: Gynecologic cancer cell panel viability, ATPlite luminescence, 48 h; series mostly up to 57.5 µM. In outline: as §1
A further assay concerns Tov-21-G. Described as above. The following applies: Gynecologic cancer cell panel viability, ATPlite luminescence, 48 h; series mostly up to 57.5 µM. In outline: as §1
The test system of another assay is Tov112D. The assay is described as above. To be noted: Gynecologic cancer cell panel viability, ATPlite luminescence, 48 h; series mostly up to 57.5 µM. The procedure, abridged:
as §1

Assay [1] in a line: Drug repurposing screens with cells derived from glioblastoma tumor samples (AID 1345199). Also: nearly all actives have a fitted effect of over 40% in size. Also: potency is read from the fitted curve at half-maximal effect. The following applies: GBM patient neurospheres viability, ATP luminescence, 48 h. In outline: (§2)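 Four patient lines of CD133+ GBM neurospheres were screened at several concentrations; hits were retested in those lines plus three slower-growing GBM lines, using 48-hour treatment and ATP-based viability.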

In another assay the test system is astro. The description is as above. The following applies: viability, ATP luminescence, 48 h; series mostly up to 45.9 µM. In outline: as §2
Where [2] appears, read: at 45.9 µM (top of the series), tumour line B.
[3] abbreviates: at 45.9 µM (top of the series), tumour line D.
% is scaled to controls: 0 for no effect and ±100 for the full control effect.

For `C=CCC1([C@H](C)CCC)C(=O)NC(=O)NC1=O`, the Potency result in the assay with WaGa, in the assay with C33A, in the assay on Es-2, in the assay on HeLa, in the assay with OV90 and in the assay on PA-1 was “inactive” each time. Besides, the Potency entry in the assay on Tov-21-G, with Tov112D and in the assay on astro was “inactive” each time. For the same molecule, the molecule was classed as inactive in the assay on CAOV3, in the assay on CASKI, in the assay on Hek293T, in the assay on JEG-3 and in the assay with SKOV3. Moreover, the activity, negative = cell killing in assay [1] (at 91.6 µM (top of the series), tumour line B) is -8.55%; in assay [1] (at 91.6 µM (top of the series), tumour line D), -0.262%.
Consider `NC(=O)c1cc([N+](=O)[O-])cc([N+](=O)[O-])c1`, for which the Potency result in the assay on WaGa, in the assay with C33A, with Es-2, with HeLa, in the assay with OV90 and in the assay on PA-1 was “inactive” in each case. The Potency entry with Tov-21-G and in the assay on Tov112D was “inactive” each time. The outcome with CAOV3, with CASKI, in the assay with Hek293T and with SKOV3 was inactive. The activity, negative = cell killing is -14% in [1] (setting [2]) and -22.7% in assay [1] (setting [3]).
On to `C=CCN1C[C@H](C)N([C@H](c2ccc(C(=O)N(CC)CC)cc2)c2cccc(OC)c2)C[C@H]1C`, for which the Potency entry with WaGa, with C33A, in the assay with Es-2, with HeLa, with OV90 and in the assay with PA-1 was “inactive” in each case. Further, the Potency entry in the assay on Tov-21-G, with Tov112D and in the assay on astro was “inactive” each time. In addition, the call with CAOV3, with CASKI, with Hek293T, in the assay on JEG-3 and in the assay with SKOV3 was inactive. Also, in assay [1] (setting [2]), the activity, negative = cell killing is -27.6%. Also, in [1] (tumour line A), the Potency was 7.08 µM (active).
As to `Clc1cccc(SC2CCNCC2)n1`, the Potency entry in the assay on WaGa, in the assay with C33A, in the assay on Es-2, in the assay on HeLa, with OV90 and in the assay with PA-1 was “inactive” in each case. Moreover, the Potency entry in the assay with Tov-21-G and in the assay with Tov112D was “inactive” throughout. For the same molecule, the molecule was called inactive in the assay with CASKI, with Hek293T, in the assay with JEG-3 and in the assay with SKOV3.
Take `COc1ccc2c(c1OC)C(=O)O[C@H]2[C@@H]1c2cc3c(cc2CCN1C)OCO3`: the Potency result in the assay with WaGa, in the assay on C33A, in the assay with Es-2, in the assay with HeLa, in the assay on OV90 and with PA-1 was “inactive” throughout. Further, the Potency entry in the assay with Tov-21-G, with Tov112D and in the assay with astro was “inactive” each time. Besides, the molecule was called inactive with CAOV3, in the assay on CASKI, with Hek293T and in the assay with JEG-3. Besides, the activity, negative = cell killing in [1] (setting [2]) is 0.565%; in assay [1] (setting [3]), -4.13%.
Take `C[C@H](N)C(=O)c1ccccc1`: the Potency entry with WaGa, with C33A, in the assay on Es-2, in the assay on PA-1, with Tov-21-G and in the assay with Tov112D was “inactive” each time. Further, the Potency entry with astro was “inactive”. Besides, the call with CAOV3, in the assay with CASKI, in the assay on Hek293T, in the assay on JEG-3 and with SKOV3 was inactive. Also, the activity, negative = cell killing in [1] (setting [2]) is -11.6%; in [1] (setting [3]) it was -9.76%; in assay [1] (at 108 µM (top of the series), tumour line B), -16.2%; in assay [1] (at 108 µM (top of the series), tumour line D), -20.3%.
As for `O=C1CN=C(c2ccccc2)c2cc([N+](=O)[O-])ccc2N1`, the Potency result with WaGa, with C33A, with Es-2, in the assay with HeLa, with OV90 and with PA-1 was “inactive” in each case. In addition, the Potency result in the assay on Tov-21-G, with Tov112D and in the assay with astro was “inactive” each time. Besides, the molecule was called inactive in the assay with CAOV3, with CASKI, in the assay on Hek293T, in the assay with JEG-3 and in the assay on SKOV3. The activity, negative = cell killing in [1] (setting [2]) was -7.18%; in assay [1] (setting [3]), -17.8%.
In the case of `C[C@@H]1CC2=CC(=O)CC[C@@H]2[C@H]2CC[C@@]3(C)[C@@H](CC[C@]3(C)O)[C@@H]21`, the Potency result in the assay with WaGa, in the assay on C33A, in the assay with Es-2, with HeLa, in the assay with PA-1 and with Tov-21-G was “inactive” in each case. Besides, in the assay with Tov112D, the Potency result was “inactive”. Moreover, the result in the assay on CAOV3, in the assay on CASKI, with Hek293T, in the assay with JEG-3 and with SKOV3 was inactive.
